# Compound activity: PubChem, National Center for Advancing Translational Sciences (NCATS)
# Six1-Eya2 inh = Six1/Eya2 interaction inhibition; Q15475+O00167; AlphaScreen GST-Six1/His-Eya2 binding, biochemical; stronger effect = lower value; AID 651725; activity change, % (concentration not given with the values); 360,000 compounds, 0.56% hits; in the data active = activity change below about -65%; inconclusive = mostly about -30% to -63%; also: % is scaled to controls: 0 for no effect and ±100 for the full control effect
#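 Compounds are tested against tagged Six1 and Eya2 proteins bridged by glutathione donor and nickel acceptor beads; after a one-hour incubation at 37 °C without light, AlphaScreen emission is recorded.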
# CtBP-E1A blk = CtBP/E1A binding inhibition. activity change, % (concentration not given with the values). AID 651724. 340,000 compounds, 0.49% hits. AlphaScreen GST-E1A/His-CtBP binding, 1536-well; stronger effect = lower value; in the data active = activity change below about -65%; inconclusive = mostly about -30% to -63%; also: % is scaled to controls: 0 for no effect and ±100 for the full control effect
#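 Steps: dispense buffer (Tris pH 8.0, NaCl 300 mM, TCEP 1 mM, BSA, Tween 20); add 5X protein mix (GST-E1A, His-CtBP, 125 nM each); pin 23 nL compound; 2 h at 37 °C, dark; add 5X beads (50 ug/mL); 1 h; read.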
# HP1b chromo inh = inhibitors of HP1-beta chromodomain binding to methylated histone tails; AlphaScreen HP1-beta / biotin-H3K9me3 peptide binding; P83916; 390,000 compounds, 0.56% hits; Potency, µM (series often up to 114 µM), for the others: at the top dose activity change, negative = inhibition, hits mostly inhibitors; AID 540317; also: potency is read from the fitted curve at half-maximal effect; nearly all actives have a fitted effect of over 70% in size
#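 Compound inhibition of the preformed complex between 50 nM HP1-beta and 50 nM biotinylated H3K9me3 peptide was read by AlphaScreen. Buffer was PBS pH 7.4 with 0.01% Tween-20. Incubations ran 30 min at room temperature, with 10 ug/mL donor/acceptor beads.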
# BAZ2B inh = BAZ2B (human) inhibition; Q9UIF8; AlphaScreen BAZ2B-H3K14Ac peptide displacement; Potency, µM (doses to about 114 µM), without a hit: at the top dose activity change, negative = inhibition, hits mostly inhibitors; 360,000 compounds, 4.4% hits; also: potency is read from the fitted curve at half-maximal effect; % is scaled to controls: 0 for no effect and ±100 for the full control effect; nearly all actives have a fitted effect of over 60% in size
#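 Multi-concentration screen (max 110 uM) measuring displacement of acetylated histone H3 peptide from BAZ2B by AlphaScreen, using 50 nM protein, 50 nM peptide and 10 ug/mL streptavidin donor plus Ni-chelate acceptor beads.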
# TDP1 block = blocks human tyrosyl-DNA phosphodiesterase 1 | recombinant TDP1, AlphaScreen DNA substrate cleavage | 350,000 compounds, 0.28% hits | Potency, µM (series often up to 130 µM), for the others: at the highest dose activity change, negative = inhibition, usual class: inhibitors; also: potency is read from the fitted curve at half-maximal effect; % is scaled to controls: 0 for no effect and ±100 for the full control effect; nearly all actives have a fitted effect of over 40% in size
#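 Signal: AlphaScreen proximity between streptavidin donor and anti-FITC acceptor beads on intact substrate. Reaction: Tdp1 1 nM, substrate 15 nM final, 5 min RT after 15 min compound preincubation.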
# JMJD2A Tudor inh = blocks the human JMJD2A Tudor domain; O75164; AlphaScreen JMJD2A-Tudor / H3K4me3 peptide binding; Potency, µM (highest dose often 114 µM), for inactives: at the top dose activity change, negative = inhibition, usual class: inhibitors; 390,000 compounds, 4.4% hits; AID 504339; also: potency is read from the fitted curve at half-maximal effect; % is scaled to controls: 0 for no effect and ±100 for the full control effect; nearly all actives have a fitted effect of over 50% in size
# * marks the source's active call; other numbers are inactive results; u = inconclusive; x = no result shown; [ ] = remark or other dose. Most compounds without a hit are left out; they make up all but 5.3% or so of the library. Unless noted, calls follow the shape of the dose curve; as a rule, active = well fitted inhibition curve with a large enough effect; inconclusive = small, poorly fitted or top-dose-only effect; inactive = no such curve, though single readings can be large or run the other way.
SMILES,Six1-Eya2 inh,CtBP-E1A blk,HP1b chromo inh,BAZ2B inh,TDP1 block,JMJD2A Tudor inh
C/C(=N/NC(=O)c1ccc(C(C)(C)C)cc1)c1ccccn1,-88*,-1,20%,x,x,45µM*
COc1cc(CNc2cc(C)ccc2C)cc(OC)c1OC,-15,-7,-16%,u,5%,u
O=C(CN1C(=O)N/C(=C\c2ccccc2OCc2ccc(C(=O)O)cc2)C1=O)Nc1ccc(F)cc1,-12,-11,u,71µM*,8%[0.0935 µM],-33%
CCc1ccc(NC(=O)Cn2c(=O)n(CCC(=O)NCCc3ccc(Cl)cc3)c(=O)c3ccccc32)cc1,x,x,39%,-19%,-2%,6%
C=CCc1ccccc1OCC(O)CN1CCN(c2ccccc2)CC1 (stereo not drawn),x,x,-13%,50µM*,0%[12.3 µM],u
CCOC(=O)c1c(C)oc2ncnc(N3CCN(c4ccccc4OC)CC3)c12,x,x,31%,-4%[57.1 µM],0%,-23%
CNc1nc(C(=O)O)nc(N2CCOCC2)n1,u,u,-15%,11µM*,2%,4.5µM*
CC(=O)Sc1nc(-c2ccccc2)[nH]c1S(=O)(=O)c1ccc(C)cc1,0,-3,u,u,7%,13µM*
O=C(Nc1cccc(Cl)c1)c1cc2c(=O)[nH]c3ccccc3c2s1,x,x,4%,x,2%,-32%
COc1cc(NC(=O)COCc2cc(-c3ccc4c(c3)OCO4)on2)cc(OC)c1,x,x,13%,0%,4%,-13%
CCOC(=O)Cn1nc(-c2ccccc2)nc1-c1ccccc1,6,-3,73%,6%,-2%,5.6µM*
COc1ccc(O)c(CN2CCN(C/C=C/c3ccccc3)CC2)c1,-26,-30,-20%,u,5%,56µM*
Cc1cc(OCC(O)CN2CCN(c3cccc(Cl)c3)CC2)ccc1Cl (stereo not drawn),x,x,6%,-13%,x,79µM*
COc1ccc(CC(=O)Nc2ccc(C(=O)Nc3nccs3)cc2)cc1OC,-81*,-74*,11%,-16%,-2%,-10%
Cc1ccccc1NC1=C/C(=N\S(=O)(=O)c2ccc(C(=O)O)cc2)c2ccccc2C1=O,-23,u,45µM*,13µM*,5%[0.0935 µM],40µM*
O=C(c1ccc([N+](=O)[O-])cc1)N1CCN(c2cccc3[nH]ccc23)CC1,-6,x,15%,-25%,3%,-24%
CC1Cc2ccccc2N1C(=O)NC1CC(=O)N(c2ccc3c(c2)OCCO3)C1 (stereo not drawn),-3,2,15%,x,2%,-17%
COc1ccc(C(=O)N2CCN(c3ccc(NC(=O)Cc4ccccc4)cc3)CC2)cc1,5,2,19%,-2%,0%,-14%
COc1ccc(N2CCN(C(=O)CCS(=O)(=O)c3cc4c(cc3Cl)NC(=O)CO4)CC2)cc1,x,x,17%,-6%,-3%,u
COc1ccccc1CNS(=O)(=O)c1ccc2c(c1)CC(C)N2C(C)=O (stereo not drawn),x,x,25%,1%,-1%,-10%
CC1CCCN(CCOCCOc2ccc(Br)cc2Cl)C1 (stereo not drawn),6,-20,u,u,-3%,2.8µM*
Cc1ccc(/C=C/C(=O)Nc2ccc(N(C)C)cc2)o1,u,-22,u,35µM*,7%,50µM*
COc1ccc(N2CCN(C(=O)c3cn(CC(C)C)c(=O)c4c3c3ccccc3n4C)CC2)cc1,x,x,u,25µM*,9%,35µM*
Cc1ccc(Cl)cc1N1CCN(S(=O)(=O)c2ccc3c(c2)CCCN3C(=O)C2CCC2)CC1,x,x,31%[57 µM],5%,5%,-9%
Cc1nc(-c2ccc(F)cc2)sc1CCNC(=O)c1cccs1,x,x,5%[57 µM],-34%,2%,-23%
SMILES,Six1-Eya2 inh,CtBP-E1A blk,HP1b chromo inh,BAZ2B inh,TDP1 block,JMJD2A Tudor inh
COc1cc(NC(=O)C2CCN(S(=O)(=O)c3c(C)noc3/C=C/c3ccccc3F)CC2)cc(OC)c1OC,x,x,24%[57 µM],2%,2%,3%
Cc1ccc2ccccc2[n+]1CCCS(=O)(=O)[O-],1,-4,55%,-29%,2%,-18%
CCN(CC)c1ccc(/C=N/Nc2nc(C)cc(=O)[nH]2)c(O)c1,-92*,-98*,23%,-15%,8%,-22%
CCOc1ccc(C(=O)OC(C)CN2CCN(C)CC2)cc1 (stereo not drawn),12,-1,-10%,-18%,x,79µM*
Cc1cc(C(F)(F)F)c2c(n1)sc1c(O)cc(=O)[nH]c12,-2,-12,8%,u,-2%,-15%
Cc1nn2c(-c3cccc(NC(=O)c4ccco4)c3)nnc2c2ccccc12,-69*,-88*,17%,8%,1%,-15%
O=C1C=C(c2ccc(C(=O)O)c(Cl)c2)C[C@@H](c2ccc3c(c2)OCO3)C1,-3,2,20%,x,-12%,71µM*
Cc1ccc(Cl)cc1N1CCN(C(=O)CSc2nnc3n2C(C)(C)Cc2ccccc2-3)CC1,-8,-2,41%,3%,1%,89µM*
Cc1cccc(-c2nc(S(=O)(=O)c3ccc(F)cc3)c(NCCCN3CCOCC3)o2)c1,-11,-3,u,71µM*,10%,u
O=C(c1cccn1-c1nnc(N2CCCCC2)s1)N1CCN(c2ccccc2)CC1,x,x,0%,u,3%,-28%
Cc1n[nH]c(C)c1S(=O)(=O)N1CCCC(C(=O)Nc2ccc(Cl)cc2)C1 (stereo not drawn),x,x,19%,x,0%,-15%
c1ccc(NNC2=NCCS2)cc1,3,0,u,-14%,x,4µM*
CCS(=O)(=O)N1CCc2cc(C(=O)NCc3ccccc3OC)ccc21,x,x,10%,u,6%,u
CC(=O)Nc1ccccc1-c1nc2ccccc2n(C(C)C(=O)Nc2cc(Cl)ccc2C)c1=O (stereo not drawn),x,x,29%,u,6%,-6%
CCN1CCN(c2ncnc3c2c(-c2ccccc2)cn3-c2ccc(F)cc2)CC1,-2,-6,27%,u,1%,40µM*
O=C1/C(=C\c2ccccn2)SC(=S)N1c1ccc(S(=O)(=O)Nc2nccs2)cc1,-24,-22,u,50µM*,x,18µM*
CCCCCC(=O)NNC(=S)NC(=O)c1cccc([N+](=O)[O-])c1,-3,-1,-18%,-33%,0%,35µM*
